According to PubChem BioAssay (Tox21):
Records with an inconclusive call do not appear. Where a call stands in place of a potency, no number is given. Calls of active or inactive are those of the source. The call rests on the fitted dose curve; in most records, active means well fitted activation curve with a large enough effect in the repeat runs; inconclusive means weak or mixed curves; inactive means no such curve, though single readings can be large or run the other way.

biological target: Aryl hydrocarbon receptor (Homo sapiens) (UniProt P35869); assay: qHTS assay to identify small molecule that activate the aryl hydrocarbon receptor (AhR) signaling pathway (AID 743085); settings: HepG2 AhR-luc (HG2L7.5c1), luciferase, 24 h; series mostly up to 70.3 µM; further: nearly all actives have a fitted effect of over 15% in size;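 on activation: HG2L7.5c1 human HepG2 liver cells with stably integrated DRE-driven firefly reporter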
Description: U.S. Tox21 Program National Center for Advancing Translational Sciences [NCATS] NIH Chemical Genomics Center [NCGC] U.S. Environmental Protection Agency [EPA] National Institutes of Environmental Health Sciences [NIEHS] National Toxicology Program [NTP] U.S. Food and Drug Administration [FDA] Tox21 Assay overview: The Aryl hydrocarbon Receptor (AhR), a member of the family of basic helix-loop-helix transcription factors, is crucial to adaptive responses to environmental changes. AhR mediates cellular responses to environmental pollutants such as aromatic hydrocarbons through induction of phase I and II enzymes but also interacts with other nuclear receptor signaling pathways. A cell based HepG2-AhR-luc assay (HG2L7.5c1 cell line, developed by Dr. Michael S. Denison, University of California at Davis, was used to assess the activation of AhR. HepG2 (human hepatocellular carcinoma) cells were stably transfected with an Ah receptor-responsive firefly luciferase reporter gene plasmid containing 20 dioxin responsive elements and luciferase reporter gene. Increased luciferase activity can be used to identify the compounds that induce AhR activation.
Tox21 Assay Protocol Summary: 4000 cells in 5 uL/well were dispensed into white wall/solid bottom 1536-well plates using a Multidrop Combi (Thermo Fisher Scientific Inc., Waltham, MA) dispenser. After the assay plates were incubated at 37C for 5 h, 23 nL of compound or DMSO vehicle was transferred to the assay plates by a pintool station (Kalypsys, San Diego, CA). The plates were incubated at 37C for 24 hr. After 1 ul/well of CellTiter-Fluor reagent (Promega, Madison, WI) was added into the assay plates using a Flying Reagent Dispenser (FRD) (Aurora Discovery, CA), the assay plates were incubated at 37C for 30 min. The fluorescence intensity in the plates was measured using a ViewLux plate reader (PerkinElmer, Shelton, CT), followed by the addition of 4 uL of ONE-Glo Luciferase Assay reagent (Promega) using an FRD (Aurora Discovery). After the assay plates were incubated at room temperature for 30 min, luminescence intensity was measured using a ViewLux plate reader (Perkin Elmer).
Potency means the concentration at half of the fitted maximal effect.

Chain of Aryl hydrocarbon receptor (Homo sapiens) (P35869 whole entry, looked up): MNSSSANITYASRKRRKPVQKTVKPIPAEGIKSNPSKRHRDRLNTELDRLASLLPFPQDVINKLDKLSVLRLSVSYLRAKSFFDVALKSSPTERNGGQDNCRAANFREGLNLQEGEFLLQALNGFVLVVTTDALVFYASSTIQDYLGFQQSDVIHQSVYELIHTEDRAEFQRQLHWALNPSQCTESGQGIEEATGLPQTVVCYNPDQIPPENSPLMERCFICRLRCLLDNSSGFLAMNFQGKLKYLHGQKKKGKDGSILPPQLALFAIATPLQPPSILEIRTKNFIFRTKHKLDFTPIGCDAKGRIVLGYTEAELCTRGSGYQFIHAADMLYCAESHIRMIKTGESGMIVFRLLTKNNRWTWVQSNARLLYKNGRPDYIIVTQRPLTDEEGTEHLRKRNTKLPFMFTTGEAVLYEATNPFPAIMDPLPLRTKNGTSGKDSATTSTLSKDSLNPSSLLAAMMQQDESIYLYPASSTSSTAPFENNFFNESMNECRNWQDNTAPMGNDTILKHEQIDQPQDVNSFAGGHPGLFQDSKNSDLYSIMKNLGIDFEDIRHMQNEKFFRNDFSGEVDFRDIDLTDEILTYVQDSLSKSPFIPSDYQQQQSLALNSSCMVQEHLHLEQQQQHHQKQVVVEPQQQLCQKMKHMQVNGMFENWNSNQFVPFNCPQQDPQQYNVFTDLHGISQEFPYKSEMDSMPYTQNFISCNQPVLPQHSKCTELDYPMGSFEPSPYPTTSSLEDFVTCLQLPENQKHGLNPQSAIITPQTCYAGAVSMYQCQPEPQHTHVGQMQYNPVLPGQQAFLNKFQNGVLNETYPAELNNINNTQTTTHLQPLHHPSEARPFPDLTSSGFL

Row | Structure (SMILES) | Potency
1 | C=Cc1ccc(C=C)cc1 | inactive
2 | Cc1ccc(NC=O)c(C)c1 | inactive
3 | C/C(=C\C(C)CC(C)CC(C)C)C1CC(=O)OC1=O (stereo not given) | inactive
4 | N#Cc1ccc(CC(=O)c2cccc(C(F)(F)F)c2)cc1 | inactive
5 | CCCCCCC/C=C/C=O | inactive
6 | C=CC(C)(O)CC/C=C(/C)CCC=C(C)C (stereo not given) | inactive
7 | CC(C)CCCCCCCOC(=O)c1ccc(C(=O)OCCCCCCCC(C)C)c(C(=O)OCCCCCCCC(C)C)c1 | inactive
8 | OCC(O)c1ccccc1 (stereo not given) | inactive
9 | NC(=O)c1cc[n+](CC2=C(C(=O)[O-])N3C(=O)[C@@H](NC(=O)Cc4cccs4)[C@H]3SC2)cc1 | inactive
10 | CC(=O)c1ccc(Cl)c(Cl)c1Cl | inactive
11 | COc1ccc(/C=C/S(=O)(=O)NC(=O)c2ccc(C)cc2Cl)cc1 | inactive
12 | COC(=O)/C=C/C(C)=C\C=C\C(C)=C\C=C\C=C(C)\C=C\C=C(C)\C=C\C(=O)O | inactive
13 | O=C(O)c1ccc2cc(O)ccc2c1 | inactive
14 | C[C@H]1C[C@H]2[C@@H]3CCC4=CC(=O)C=C[C@]4(C)[C@@]3(F)[C@@H](O)C[C@]2(C)[C@@]1(O)C(=O)COP(=O)(O)O | inactive
15 | O=C(N[C@@H](Cc1ccccc1)[C@@H](O)C(=O)N1C[C@@H](O)[C@@H](O)C1)c1cc2cc(Cl)ccc2[nH]1 | inactive
16 | C[Si](C)(C)O[Si](C)(C)O[Si](C)(C)C | inactive
17 | CC1(C)CC(=O)CC(C)(C)N1 | inactive
18 | Cc1c(Cl)cccc1[N+](=O)[O-] | inactive
19 | Cc1cc(SC2=C(O)C[C@@](CCc3ccc(N)cc3)(C(C)C)OC2=O)c(C(C)(C)C)cc1CO | inactive
20 | CC1=CC(=C(c2ccc(N)cc2)c2ccc(N)cc2)C=CC1=N | inactive

Row | Structure (SMILES) | Potency
21 | O=C(O)c1cccc(C(=O)O)c1C(=O)O | inactive
22 | CO[C@@H]1[C@@H](O[C@@H]2O[C@H](C)[C@@H](O[C@H]3C[C@@](C)(O)[C@@H](O)[C@H](C)O3)[C@H](N(C)C)[C@H]2O)[C@@H](CC=O)C[C@@H](C)[C@@H](O[C@@H]2CC[C@H](N(C)C)[C@@H](C)O2)/C=C/C=C/C[C@@H](C)OC(=O)C[C@H]1OC(C)=O | inactive
23 | CCC1=C(C)CN(C(=O)NCCc2ccc(S(=O)(=O)NC(=O)NC3CCC(C)CC3)cc2)C1=O (stereo not given) | inactive
24 | Nc1ccccc1Nc1ccccc1 | 54.6 µM (active)
25 | CC(C(=O)O)c1ccc2c(c1)Cc1cccnc1O2 (stereo not given) | inactive
26 | CCCN(C1CCN(C(=O)C2CCNCC2)CC1)[C@@H]1CCc2ccc(OC)cc2C1 | inactive
27 | O=C1OC(=O)C2CC=CCC12 (stereo not given) | inactive
28 | CC(=O)OCC(=O)[C@@]1(O)CC[C@H]2[C@@H]3CCC4=CC(=O)C=C[C@]4(C)[C@@]3(F)[C@@H](O)C[C@@]21C | inactive
29 | CCCCCCCCCCCC(=O)OCC | inactive
30 | CCCCCCOC(=O)c1ccccc1 | inactive
31 | NC(=O)c1ccccc1C(N)=O | 54.7 µM (active)
32 | Nc1cccc2c(=O)[nH][nH]c(=O)c12 | inactive
33 | CCOC(OCC)OCC | inactive
34 | CCCOC(C)=O | inactive
35 | CCOC(=O)CC(O)(CC(=O)OCC)C(=O)OCC | inactive
36 | C=CC(=O)NC(C)(C)C | inactive
37 | CC(O)C(C)O (stereo not given) | inactive
38 | C=CC(C)CCC=C(C)C (stereo not given) | inactive
39 | NCCOCCOCCN | inactive
40 | O=C(O)c1c2ccccc2cc2ccccc12 | inactive
